Screening data (PubChem)
TDP1 cell noCPT = qHTS for Inhibitors of human tyrosyl-DNA phosphodiesterase 1 (TDP1): qHTS in cells in absence of CPT. DT40 Tdp1-/- hTDP1 cells, no CPT, ATP luminescence, 48 h. AID 686978, 2013. Potency, µM (highest dose often 46.2 µM), usual class: inhibitors. 420,000 compounds, 15% hits; note: nearly all actives have a fitted effect of over 55% in size
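Growth of hTDP1-complemented DT40 Tdp1-knockout cells is measured by ATP luminescence after at least 48 hr compound exposure at 37 °C, with DMSO substituting for the 20 nM CPT used in the parallel screen.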
DT40 TDP1 CPT = qHTS for Inhibitors of human tyrosyl-DNA phosphodiesterase 1 (TDP1): qHTS in cells in presence of CPT. 420,000 compounds, 12% hits. Potency, µM (series often up to 46.2 µM), actives largely listed as inhibitors. AID 686979, 2013. chicken DT40 Tdp1-/-;hTDP1 cells + 20 nM CPT, ATP luminescence, 48 h; note: nearly all actives have a fitted effect of over 55% in size
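Chicken DT40 Tdp1-/- cells stably complemented with human TDP1 were seeded at 400 cells/well in medium containing 20 nM camptothecin, exposed to pin-transferred compounds, and grown at 37 °C for at least 48 hr. Viability was read as ATP luminescence.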
TDP1 inh = qHTS Assay for Inhibitors of Tyrosyl-DNA Phosphodiesterase (TDP1). 350,000 compounds, 0.28% hits. AID 485290, 2010. recombinant TDP1, AlphaScreen DNA substrate cleavage. Potency, µM (top dose mostly 130 µM), actives largely listed as inhibitors; note: nearly all actives have a fitted effect of over 40% in size
Target sequence (Q9NUW8 whole entry, looked up): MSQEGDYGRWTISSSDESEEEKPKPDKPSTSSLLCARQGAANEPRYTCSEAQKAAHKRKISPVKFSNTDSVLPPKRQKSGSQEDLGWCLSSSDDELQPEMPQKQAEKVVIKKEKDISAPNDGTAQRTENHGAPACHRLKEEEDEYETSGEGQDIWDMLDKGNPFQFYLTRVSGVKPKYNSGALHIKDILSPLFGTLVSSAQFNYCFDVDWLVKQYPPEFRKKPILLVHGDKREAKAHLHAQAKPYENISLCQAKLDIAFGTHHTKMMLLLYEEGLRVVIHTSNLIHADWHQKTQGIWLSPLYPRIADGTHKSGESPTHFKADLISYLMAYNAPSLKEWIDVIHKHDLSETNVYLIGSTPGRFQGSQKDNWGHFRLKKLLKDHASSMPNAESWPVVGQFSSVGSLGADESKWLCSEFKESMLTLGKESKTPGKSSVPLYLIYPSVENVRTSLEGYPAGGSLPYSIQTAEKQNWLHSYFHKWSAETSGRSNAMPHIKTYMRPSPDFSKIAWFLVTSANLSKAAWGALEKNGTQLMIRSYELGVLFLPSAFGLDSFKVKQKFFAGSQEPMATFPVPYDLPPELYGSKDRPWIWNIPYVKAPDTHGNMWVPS
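E. coli-derived human Tdp1, 1 nM final. Cpd preinc 15 min RT; substrate 15 nM final, 5 min RT; AS bead mix 10 ug/ml final, 10 min RT. Signal loss = tyrosine-FITC cleavage. No-enzyme wells = max signal.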
IL1B secr inh = qHTS for Inhibitors of Inflammasome Signaling: IL-1-beta AlphaLISA Primary Screen | 360,000 compounds, 4.7% hits | activity change, % at 57.5 µM | AID 743279, 2014 | THP-1 LPS/ATP IL-1B secretion, AlphaLISA, 16 h; stronger effect = lower value; in the data active = activity change below about -50%; inconclusive = mostly about -30% to -49%
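Secreted IL-1B measured by AlphaLISA bead assay after 16 h compound exposure of THP-1 cells; compounds (final up to 57.5 uM) added 1 h before LPS (250 ng/mL) and ATP (1.25 mM) stimulation; lower signal means less secretion.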
CtBP-E1A blk = qHTS Assay for Inhibitors of the CtBP/E1A Interaction; CtBP / adenovirus E1A interaction (AlphaScreen); AlphaScreen GST-E1A/His-CtBP binding, 1536-well; stronger effect = lower value; activity change, % (test concentration not listed); 340,000 compounds, 0.49% hits; in the data active = activity change below about -65%; inconclusive = mostly about -30% to -63%
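AlphaScreen with 125 nM GST-E1A and 125 nM His-CtBP (5X stocks) in Tris pH 8.0, 300 mM NaCl, BSA, Tween 20, TCEP. Compounds preincubated 2 h at 37 deg C, then glutathione donor/nickel acceptor beads added for 1 h at 37 deg C in dark.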
Six1-Eya2 blk = qHTS Assay for Inhibitors of the Six1/Eya2 Interaction. AlphaScreen GST-Six1/His-Eya2 binding, biochemical; stronger effect = lower value. Homeobox protein SIX1 (Homo sapiens) + Protein phosphatase EYA2 (Homo sapiens), …. activity change, % (no concentration beside the values). 360,000 compounds, 0.56% hits; in the data active = activity change below about -65%; inconclusive = mostly about -30% to -63%
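AlphaScreen luminescence read after one hour at 37 °C in darkness. Pin-transferred compounds met GST-Six1 and His-Eya2 protein (5X stock 250 nM/500 nM) plus glutathione donor and Ni-chelate acceptor beads (5X, 50 ug/mL).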
Of the large screens only hits and unclear results are named; the others gave an inactive call. A selection: hits, their analogues and other compounds. The true share with any hit is near 18%. Unless noted, calls come from the whole dose curve; as a rule, active = well fitted curve in the direction sought with a large enough effect; inconclusive = small, poorly fitted or top-dose-only effect, or another doubt; inactive = no such curve, though single readings can be large; an effect the other way counts as inactive or inconclusive.

CCOc1cc(CNC(=O)c2ccccc2NC(=O)c2nsc3ccccc23)ccc1OC	TDP1 cell noCPT 18.4µM, DT40 TDP1 CPT 16.4µM (no result: IL1B secr inh, CtBP-E1A blk, Six1-Eya2 blk)
Cc1ncc(C23CC4CC(CC(C4)C2)C3)[nH]1	TDP1 cell noCPT inconclusive, DT40 TDP1 CPT inconclusive
COCCNC(=S)N/N=C/c1ccc(OCc2ccc(C(=O)OC)cc2)c(OC)c1	TDP1 cell noCPT 23µM, DT40 TDP1 CPT inconclusive
O=[N+]([O-])c1ccc(N2CCC(=NOCc3ccc(Cl)cc3)CC2)cc1	TDP1 cell noCPT 10.3µM, DT40 TDP1 CPT 20.6µM, IL1B secr inh inconclusive
C=CCNc1nc2cc(-c3cccc(Cl)c3)sc2c(=O)n1C	TDP1 cell noCPT 16.4µM, DT40 TDP1 CPT 13µM (no result: TDP1 inh)
Cn1nc2c(c1C(=O)N1CCCC(C(=O)c3cc(F)ccc3F)C1)CCCC2 (stereo not given)	DT40 TDP1 CPT 16µM (no result: TDP1 inh)
S=C(NCCCN1CCN(CCCNC(=S)NC2CCCCC2)CC1)NC1CCCCC1	TDP1 cell noCPT 14.6µM, DT40 TDP1 CPT 14.6µM (no result: TDP1 inh)
COc1ccc([N+](=O)[O-])cc1NC(=O)N(C)Cc1ccco1	none (no result: CtBP-E1A blk)
COc1ccc(CNC(=O)c2ccc(CS(=O)Cc3cccc(Cl)c3)o2)cc1 (stereo not given)	DT40 TDP1 CPT inconclusive
CC(C)c1cc(C(=O)NC2CCCc3c2cnn3-c2ccccc2F)no1 (stereo not given)	TDP1 cell noCPT inconclusive, DT40 TDP1 CPT inconclusive
CCN(CC(=O)NCc1ccc(Cl)cc1)C(=O)Cc1ccc(OC)cc1	none
COc1ccc(C(=O)c2cc([N+](=O)[O-])ccc2N2CCCC2)cc1	TDP1 cell noCPT 5.2µM, DT40 TDP1 CPT 3.3µM
O=C(Cc1ccc(Cl)c(Cl)c1)Nc1cccc2ncccc12	TDP1 cell noCPT inconclusive
O=C1CN(C(=O)Cn2ncc(Cl)c(Cl)c2=O)c2ccccc2N1	TDP1 cell noCPT 8.2µM, DT40 TDP1 CPT 7.3µM, IL1B secr inh -106
C=CCOC(=O)c1ccc(N2CCN(c3ccccc3)CC2)nc1	none (no result: TDP1 inh)
O=C(c1ccc(-n2cnnn2)cc1)N(C1CCCCC1)C1CCCCC1	none
COCCCNC(=O)c1cnc2c(-c3ccc(F)cc3)c(C)nn2c1C	TDP1 cell noCPT inconclusive (no result: IL1B secr inh, CtBP-E1A blk, Six1-Eya2 blk)
CCOC(=O)c1cn(Cc2ccccc2)c(C(=O)OC(C)(C)C)c1O	DT40 TDP1 CPT 23µM (no result: TDP1 inh)
COC(=O)C1=C(NC(=O)COc2ccc(Cl)cc2Cl)CCS1	none
N#Cc1ccsc1NC(=O)c1cccc([N+](=O)[O-])c1	TDP1 cell noCPT inconclusive
O=C(Nc1ccc(-n2cccn2)cc1)C1CCCCN1Cc1cccc2cccnc12 (stereo not given)	TDP1 cell noCPT inconclusive, DT40 TDP1 CPT inconclusive, IL1B secr inh -50
CSc1ncccc1C(=O)NC1CCCc2c1cnn2-c1ccc(C)c(C)c1 (stereo not given)	TDP1 cell noCPT 7.3µM, DT40 TDP1 CPT 8.2µM
CSc1ccc(S(=O)(=O)NCCOc2ccccc2C)cc1	TDP1 cell noCPT inconclusive, DT40 TDP1 CPT 26µM
CC1CC/C(=C\c2ccc3c(c2)OCO3)C(=O)/C1=C/c1ccc2c(c1)OCO2 (stereo not given)	TDP1 cell noCPT inconclusive, DT40 TDP1 CPT inconclusive, IL1B secr inh -55
Cc1ccc(Cl)cc1NC(=O)c1cnn2c1NC(c1ccco1)CC2C(F)(F)F (stereo not given)	TDP1 cell noCPT inconclusive, DT40 TDP1 CPT inconclusive, IL1B secr inh inconclusive
CCC1CCCCN1c1nc2c(C=O)c(C)nn2c2ccccc12 (stereo not given)	TDP1 cell noCPT 16µM, DT40 TDP1 CPT 21µM
COc1ccc(N(CC(=O)NCCOc2ccccc2)S(=O)(=O)c2ccc(C)cc2)cc1	TDP1 cell noCPT 21µM, DT40 TDP1 CPT inconclusive (no result: TDP1 inh)
